# Most compounds without a hit are left out; they make up all but 1.1% or so of the library.
# USP2a block: USP2a (human) protease inhibition | O75604 | USP2 core, Ub-CHOP2 coupled fluorogenic reporter, 485/531 | Potency, µM (highest dose often 38.3 µM), for the others: at the top dose activity change, negative = inhibition, usual class: inhibitors | actives 0.01% (n = 330,000) | AID 463254;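 note: plate controls were DMSO wells for no effect and full inhibition by NEM control for full effect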
#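 Cell-free coupled assay: 10nM USP2 core preincubated 30min RT with compound in Tris-HCl pH 8.0/CaCl2/CHAPS buffer, then 25nM Ub-CHOP2 and 25nM reporter substrate; fluorescence (Ex 485/Em 531) read after 60min RT, normalized to NEM inhibition, concentration-response curves fitted.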
# TSG101-PTAP inh: blocks PTAP/TSG101 interaction to inhibit HIV-1 budding. Q99816. Fluorescence polarization, FITC-PTAP peptide / Tsg101 binding. Potency, µM (titrated, usually from 115 µM), for inactives: at the highest dose activity change, negative = inhibition, usual class: inhibitors. 340,000 tested, under 10 active; active = well fitted inhibition curve with a large enough effect in the main read-out, with a control signal flat, not every such curve was filed as active; inconclusive = small, poorly fitted or top-dose-only effect, or effect the other way, or a change in a side signal; inactive = no such curve, though single readings can be large or run the other way; note: % of control where 0% means no effect
#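 FP read-out: FITC-PTAP peptide, 50 nM final, binding Tsg101 binding domain, 10 uM final; 20 min, r.t.; 10 mM HEPES pH 7.5, 0.15 M NaCl, 0.01% Tween 20, 3 mM EDTA, 0.1 mM TCEP.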
# Eya2 phos inh: blocks the phosphatase activity of human Eya2; O00167; recombinant Eya2, OMFP fluorescence dephosphorylation (OMFP is methylfluorescein phosphate); AID 488837; actives 0.006% (n = 330,000); Potency, µM (highest dose often 76.9 µM), inactives show at the highest dose activity, negative = inhibition, usual class: inhibitors; note: % is set by controls: 0 for no effect and ±100 for the full control effect
#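 Eya2 protein (added as 0.2 uM solution) was preincubated with compound for 10 min at ambient temperature in 50 mM HEPES pH 7.5, 50 mM NaCl, 5 uM MgCl2, 0.05% BSA, 1 mM DTT. OMFP (added at 50 uM) then reacted 10 min; fluorescence read at 485/525 nm.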
# ALOX12 inh: inhibitors of human 12S-lipoxygenase ALOX12. P18054. purified 12hLO, xylenol orange hydroperoxide absorbance. Potency, µM (doses to about 108 µM), inactives show at the highest dose activity change, negative = inhibition, most hits filed as inhibitors. actives 1.1% (n = 580,000). AID 1671190; note: % is set by controls: 0 for no effect and ±100 for the full control effect
# Target sequence (P18054 whole entry, looked up): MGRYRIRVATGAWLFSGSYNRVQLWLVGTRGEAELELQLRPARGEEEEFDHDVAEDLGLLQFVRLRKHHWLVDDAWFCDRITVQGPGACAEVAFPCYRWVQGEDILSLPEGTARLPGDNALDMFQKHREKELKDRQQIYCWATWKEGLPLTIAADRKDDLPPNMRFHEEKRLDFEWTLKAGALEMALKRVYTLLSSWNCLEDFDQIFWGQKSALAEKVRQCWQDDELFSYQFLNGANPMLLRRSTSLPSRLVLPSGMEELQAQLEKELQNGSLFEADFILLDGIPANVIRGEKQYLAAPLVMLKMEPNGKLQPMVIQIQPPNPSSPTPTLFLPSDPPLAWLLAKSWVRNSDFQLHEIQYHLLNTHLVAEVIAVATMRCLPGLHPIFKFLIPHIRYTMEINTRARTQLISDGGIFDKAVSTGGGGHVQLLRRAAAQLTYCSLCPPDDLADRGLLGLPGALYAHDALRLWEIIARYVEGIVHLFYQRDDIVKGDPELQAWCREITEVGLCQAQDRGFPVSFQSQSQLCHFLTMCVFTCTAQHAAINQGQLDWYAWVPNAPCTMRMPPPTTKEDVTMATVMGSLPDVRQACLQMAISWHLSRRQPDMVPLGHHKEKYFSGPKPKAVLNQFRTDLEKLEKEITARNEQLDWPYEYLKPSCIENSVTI
#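 Purified human 12hLO at 150 nM in 25 mM Hepes, 0.01% Triton X-100, pH 7.0, preincubated 15 min at room temperature with compound. Reaction started with 40 uM arachidonic acid, 30 min at room temperature. Hydroperoxide measured by Fe-xylenol orange, 573/405 nm absorbance ratio.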
# Numbers without * were called inactive; ? = inconclusive; · = no result shown; ! = not confirmed by another sample; [ ] = remark or other dose. Unless noted, calls come from the whole dose curve; as a rule, active = well fitted curve in the direction sought with a large enough effect; inconclusive = small, poorly fitted or top-dose-only effect, or another doubt; inactive = no such curve, though single readings can be large; an effect the other way counts as inactive or inconclusive. Potency is the fitted concentration of half-maximal effect.
SMILES,USP2a block,TSG101-PTAP inh,Eya2 phos inh,ALOX12 inh
CN1C2CCC1/C(=C\c1ccc(F)cc1)C(=O)/C2=C/c1ccc(F)cc1,1.0%,-1.1%,-8.7%,-12.8%
O=C1OC2(c3ccccc31)c1cc(I)c(O)c(I)c1Oc1c2cc(I)c(O)c1I,?,·,?,1.61µM*
CCc1ccc(N2C=C(C(=O)OC)C(c3ccccc3F)C(C#N)=C2N)cc1 (stereo unspecified),·,·,·,44.7µM*
Cc1ccc(Cl)cc1N1CCN(CC(O)COCc2ccco2)CC1 (stereo unspecified),-0.9%,-0.3%,-16.2%,10µM*
OC[C@@H]1O[C@H](CNCc2ccc(F)cc2)[C@H](N2CCCC2)[C@@H]1O,·,·,·,-2.8%[176 µM]
Cc1cccc(NC(=S)NN=C2CCCC2)c1,·,·,·,14.1µM*
CC(NC(=S)NC(=O)c1ccccc1)c1ccccc1 (stereo unspecified),·,1.3%,·,0.0%
CCOc1ccccc1CN1CCC2(CCN(Cc3ccc(F)cc3)CC2)Oc2ccccc21,·,·,·,31.6µM*
CC(=O)NC1(C)CCN(Cc2cnc(-c3ccccc3OCc3ccccc3)s2)CC1,·,·,·,8.91µM*
Cn1c(=O)c2c(ncn2CC(=O)OCC(=O)c2ccc(C3CCCCC3)cc2)n(C)c1=O,·,·,·,-22.1%
CCC(C)c1ccc(S(=O)(=O)N2CCN(C(=O)c3n[nH]c(=O)c4ccccc34)CC2)cc1 (stereo unspecified),·,·,·,-28.4%
CC(C)C[C@@H]1N[C@H](C(=O)NCCN(C)C)Cc2cn(CC3CC3)c3cccc1c23,·,·,·,49.1%[176 µM]
Cc1ccc(Cn2c(CCCOc3ccc(Cl)cc3Cl)n[nH]c2=S)cc1,·,·,·,15.8µM*
O=C1NC(=NC2CCCC2)C2(CCN(Cc3ccc(F)cc3)C2)N1c1cc(F)cc(F)c1 (stereo unspecified),·,·,·,11.5%[6.33 µM]
N#Cc1c(-c2ccco2)c2c([nH]c1=S)CCCC2,0.0%,-0.4%,-12.7%,31.6µM*
Clc1ccc(Nc2ncc(-c3cccnc3)c3c2OCC3)cc1,·,·,·,10.3%[176 µM]
CN(C)c1cccc(C(=O)NCC2CCN(c3cc(-c4ccccc4)[nH]n3)CC2)c1,·,·,·,83.4%
CCc1cccc(NC(=O)Nc2cccc(-c3ccc(N4CCOCC4)nn3)c2)c1,·,·,·,-8.0%
COCCCN1C(=O)C(=O)/C(=C(/O)c2ccc(OC)cc2)C1c1ccc(O)c(OC)c1 (stereo unspecified),0.0%,-4.8%,8.9%,6.31µM*
CC1(C)CC(=O)C2=C(C1)N1CCc3cc4c(cc3C1=CC2c1ccc(F)cc1)OCCCO4 (stereo unspecified),·,·,·,25.1µM*
Cn1c(=S)c2[nH]c(SCc3cccnc3)nc2n(C)c1=O,·,-1.1%,·,3.16µM*
Cn1nccc1-c1ccc(C(=O)Nc2cccc(NS(C)(=O)=O)c2)c2occc12,·,·,·,0.8%
CC(C)Oc1cccc(C(=O)NC(=S)Nc2ccc3c4c(cccc24)CC3)c1,5.8%,4.3%,-4.0%,17.8µM*
COCC(=O)N[C@@H]1C[C@H](Cn2cc(CN3CCS(=O)(=O)CC3)nn2)[C@@H](O)[C@H]1O,·,·,·,67.7%
CC1CCc2onc(C(=O)Nc3ccc(Cl)cc3)c2C1 (stereo unspecified),·,·,·,2.7%
SMILES,USP2a block,TSG101-PTAP inh,Eya2 phos inh,ALOX12 inh
CCCCC1=CC2=CC(=O)C(C)(OC(=O)CC)C(=O)C2=CO1 (stereo unspecified),·,-8.2%,·,35.5µM*
NNC(=S)NCCc1ccccc1,-5.9%,-1.2%,4.7%,?
O=S1(=O)CCN(Cc2cn(C[C@H]3C[C@@H](NCc4ccc(F)cc4)[C@H](O)[C@@H]3O)nn2)CC1,·,·,·,12.6µM*
C/C=C/C=C\C(=O)Nc1cccc(C2=NOC3(C2)C[C@@H](C(N)=O)N(C(=O)c2cc([N+](=O)[O-])cc([N+](=O)[O-])c2C)C3)c1 (stereo partly specified),-8.2%,-2.3%,1.9%,15.8µM*
COC12CC(=O)C(C(C)=O)=C(O)C1(C)c1c(O)c(C)c(O)c(C(C)=O)c1O2 (stereo unspecified),·,·,·,39.8µM*
COCC(=O)NC[C@@H]1C=C(C)[C@H](Cc2nc3ccc(C(=O)OC)cc3[nH]2)C[C@H]1C(C)C,·,·,·,19.4%[176 µM]
CCNc1cc(N2CCC(CCC(=O)N3CCCN(c4ncccn4)CC3)CC2)ncn1,·,·,·,15.0%
COc1ccc(Nc2cc(C)nc3nc(-c4ccccc4)nn23)cc1,·,·,·,-7.9%
Cc1[nH]n(-c2ncc(-c3ccccc3)s2)c(=O)c1C(c1ccc(Br)cc1)C(C#N)C#N (stereo unspecified),-1.6%,-4.8%,-19.1%,25.1µM*
S=C(NCc1ccccc1)NCc1ccc(CNC(=S)NCc2ccccc2)cc1,0.1%,-4.4%,-10.9%,25.1µM*
Cc1ccc(NC(=S)N/N=C2/CCCCc3ccccc32)cc1,6.0%,-7.1%,-2.6%,31.6µM*
CC1(NC(=O)C2CC2)CN(Cc2nc(-c3ccc(Oc4ccccc4)cc3)cs2)C1,·,·,·,14.8%[176 µM]
CN(C)/C=C/C(=O)c1ccc(Br)s1,2.6%,-7.5%,4.4%,39.8µM*
O=C1Nc2ccccc2C12CCN(CC1CCCCC1)C2 (stereo unspecified),·,·,·,6.4%[12.5 µM]
CCCCNC(=O)Cc1c(C)nc2nc(N)nn2c1C,·,·,·,11.1%
CNc1sc(C(C)=O)cc1C,·,·,·,12.6µM*
CCOc1cccc2sc(NC(=O)c3ccc(S(=O)(=O)N4CCCCC4)cc3)nc12,·,·,·,44.7µM*
COc1cc(-c2nc(-c3ccccc3)c(-c3ccc(Br)cc3)[nH]2)cc(OC)c1O,·,·,·,20µM*
CC1(COc2cccnc2)COc2ccc(C(=O)NCCOc3ccccc3)cc2N1 (stereo unspecified),·,·,·,40.1%[176 µM]
Cc1cc2cc(CNC(=S)Nc3ccc(OC(F)(F)F)cc3)ccc2[nH]1,3.3%,2.6%,1.4%,31.6µM*
CC(C)(C)OC(=O)NCCc1nnc(SCc2cccc(Cl)c2)o1,-1.6%,1.8%,-1.9%,177.1%
CC(NC(=O)c1cc(-c2ccco2)nc2ccccc12)c1ccccc1 (stereo unspecified),·,·,·,44.7µM*
Cc1cccc(C(=O)NC(=S)Nc2ccc(S(=O)(=O)N3CCCCC3)cc2)c1,5.4%,-3.1%,1.3%,11.2µM*
N#Cc1c(-c2ccc(Cl)cc2)cc(-c2ccccc2)nc1SCC(=O)O,2.9%,-10.4%,7.1%,11.2µM*
COc1ccc(C(=O)N2CCC3(CC(c4cccc(C(F)(F)F)c4)=NO3)C2)cc1 (stereo unspecified),·,·,·,4.8%[6.33 µM]
SMILES,USP2a block,TSG101-PTAP inh,Eya2 phos inh,ALOX12 inh
S=C(NCCC(c1ccccc1)c1ccccc1)Nc1ccccc1,·,·,·,35.5µM*
COc1ccc(Cl)cc1NC(=S)NCCSc1ccc(C)cc1,-8.6%,-2.5%,-3.4%,44.7µM*
Cc1ccc(C(CNC(=O)c2cc(=O)c3cc(Cl)ccc3o2)N2CCC(C)CC2)o1 (stereo unspecified),·,·,·,25.6%
COc1cc(C2CC(=O)Nc3c2ncn3-c2ccccc2Br)ccc1O (stereo unspecified),·,·,·,63.5%
CN(C)C(=S)c1ccc(N(C)C)cc1,0.7%,-1.9%,1.1%,?
CCC(C)NC(=O)c1ccccc1-c1ncc(-c2ccc(F)cc2)o1 (stereo unspecified),·,·,·,41.3%
COc1ccc(/C=C2/CCCC(CN(C)C)C2=O)cc1 (stereo unspecified),·,0.5%,·,?
Cc1ccccc1C1=C/C(=C(\SS/C(C(=O)c2ccc(OCC(=O)O)c(Cl)c2Cl)=C2\C=C(c3ccccc3C)SS2)C(=O)c2ccc(OCC(=O)O)c(Cl)c2Cl)SS1,·,-6.0%,·,5.62µM*
Cc1ccc(NC(=S)NCC2(C)CC(NC(=S)Nc3ccc(C)cc3C)CC(C)(C)C2)c(C)c1 (stereo unspecified),·,·,·,7.08µM*
O=C(NNC(=O)c1ccc2c(c1)CCCC2)c1cccnc1,·,·,·,9.9%
CC(NCc1cccc(C#N)c1)c1cccc(Br)c1 (stereo unspecified),·,·,·,-15.8%

# Screening results deposited in PubChem BioAssay by National Center for Advancing Translational Sciences (NCATS).
